From PubChem BioAssay AID1347426 (Functional Genomics Laboratory (NCATS/FGL), 2020)
Screen size: about 31,000 sequences; about 1,400 (4.5%) were called active.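 The calls were made as follows: active = median seed-adjusted z-score above 1 or below -1; inactive = the rest.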 This excerpt belongs to a sample that is enriched for actives.

Experiment: Novel Modifiers of Survival Motor Neuron (SMN) Protein: Gene Identification via Genome-wide siRNA Screen
Details: HEK293T SMN2-luciferase reporter, siRNA knockdown, 72 h; actives lie on both sides
From the text: Spinal muscular atrophy (SMA) is the most common neuromuscular autosomal recessive disorder and one of the leading genetic causes of infant death. SMA results from mutations inducing loss of function or deletion in the survival of motor neuron-1 gene (SMN1), leading to deficiency of the survival motor neuron (SMN) protein. Although a second nearly identical gene, SMN2, is retained in humans, its expression primarily produces an aberrantly spliced isoform that is largely unstable and quickly degraded. We performed a genome-wide RNAi screen using a cell-based reporter assay to identify genes and pathways that modulate SMN protein stability. The screen identified over 200 genes that led to the greatest increase or decrease in luciferase expression.
Using HEK293T cells stably expressing a luciferase reporter that combines the promoter and splicing based cassettes in tandem with the major portion of the native SMN2 cDNA with luciferase, we performed a genome-wide RNAi screen to identify modulators of SMN protein levels. Luciferase is expressed when full-length SMN protein is generated with luminescence signal proportional to SMN protein levels. Our luciferase-based reporter assay was used to screen Ambion Silencer Select Human Druggable Genome siRNA library (10418 genes, 3 unique siRNAs per gene) using lipid-based reverse transfection.
Briefly, 1 pmol of each siRNA was spotted to a well of a 384-well plate (Corning, Corning, NY) and 20 microL of serum-free DMEM containing […] of Lipofectamine RNAiMax (Life Technologies, Carlsbad, CA) was then added to each well. Transfected cells were maintained at 37 degrees C in 5% CO2 for 72 hours, 20 microL of ONE-Glo Reagent (Promega) was added to wells for luciferase quantification. Raw luminescence reads were normalized to Ambion(R) Silencer(R) Negative Control #2 siRNA, then log10 transformed. A robust statistical measure of median absolute deviation (MAD) to standardize siRNA activities from each screen. Common Seed Analysis was used to help prioritize clean hits as opposed to those appearing to arise from seed based off-target effects. Candidate modulators were defined as the genes having a MAD score greater than 1.0 or less than -1.0.

| Sequence | median seed-adjusted z-score |
| --- | --- |
| CGAUUGCUUUUCUACCAACTT against SCP2 | 0.413 (inactive) |
| GUACUUUUGACAACAUUUATT against NAT13 | 0 (inactive) |
| GCAACUUCCUAGAACUGUUTT against PCYT1B | 0.177 (inactive) |
| AGUGACAGAGUACAAGAUATT against EIF3G | -0.198 (inactive) |
| UGAUGGUUGUGACAAUUGUTT against SUPT4H1 | -1.01 (active) |
| GGAAAGAGAUCUACCGCAATT against MYST1 | 0 (inactive) |
| AGAUAAAGCGAUCUAAACUTT against ASCC3 | -0.192 (inactive) |
| CCUUGUCUGUGCUCAAGUATT against USP35 | -0.219 (inactive) |
| GGACUGGGAUGAUACACCUTT against SBF2 | 0.569 (inactive) |
| GAGUCACAGUUGAAGAUCUTT against GOT2 | 0.205 (inactive) |
| CCACCUCUACCAAACAUUUTT against IL2RG | -0.155 (inactive) |
| GCAACUUCUUAAGACUAAATT against DBR1 | 0.438 (inactive) |
| CAAUGGACAGAAUACACUUTT against ZNF614 | 0.0971 (inactive) |
| UGUUCAGCAUAGUUGUUUUTT against SLC12A9 | -0.0853 (inactive) |
| GGACAGAGCAAAAACUUCUTT against DYRK4 | -0.824 (inactive) |
| CCCUCUCACCAUUACUUCATT against CRYAB | 0.354 (inactive) |
| GGACGAGCCUCAUGAAUGATT against SEC11B | 1.04 (active) |
| CUUUCGGUUUGAAGAAUAATT against ZC3H15 | 0.191 (inactive) |
| CAGGUUUUCUACAACAACATT against ABCA2 | -1.18 (active) |
| GCAAGGUUCCUAGCGUGUATT against VCAM1 | 0.19 (inactive) |
| CCUACUAUCAAGAUUCAAATT against HERC3 | -0.0884 (inactive) |
| GUCUGCUUUGUAUAGAUAATT against KLRC3 | 0.833 (inactive) |
| AGAUGUCCAGACCAAGAUATT against CREBL1 | -0.348 (inactive) |
| CCAUCGUUUUGGUCUUGUATT against VN1R2 | -0.151 (inactive) |
| GCAACUCCUUCCUCGCUAATT against RBM17 | 0 (inactive) |
| AGGCCCUAGUGCUCAGAUATT against MMS19 | 0.0142 (inactive) |
| CAAGAAGCAUUAUUACGAUTT against PPIL2 | -0.467 (inactive) |

| Sequence | median seed-adjusted z-score |
| --- | --- |
| GGAAGGAACCAUCCAGUAATT against POLR2L | -1.19 (active) |
| GAACUUACCUUCAACUACATT against NSD1 | -0.372 (inactive) |
| CUUCUGAACUCGGUCCUCATT against SLC5A5 | 1.01 (active) |
| AAUUGAGGAAUACAAAAGATT against PAX3 | 0.0223 (inactive) |
| UCCCAGUGAUUAUACGUUATT against ARPC4 | -0.211 (inactive) |
| AGUAUACGCUGCCCUCAUATT against RNASE3 | 0.588 (inactive) |
| GACUCCUACAUGUCCAUUATT against DNM3 | 0 (inactive) |
| GGGAGGAUUUGAUCGGACATT against SPEN | -1.69 (active) |
| GAUUCAGUGUGGGAGAGUUTT against MCAT | 0 (inactive) |
| GCAAGGCAAUGCAAACGAATT against DDX43 | -0.452 (inactive) |
| CACCAUCUCCGGGAACAGATT against FUT1 | 0.000845 (inactive) |
| UAGCUUCGGUGAUCAAGAATT against ANXA9 | 0.055 (inactive) |
| GAGCUUGUAUAUGAAGCUATT against PDCD4 | -0.0842 (inactive) |
| GGAGAAAACCUUCGAGCAGTT against NKX6-2 | 0.101 (inactive) |
| UGAUCGCCUUGGUGAUUCATT against FOXH1 | 0 (inactive) |
| GAAUCGUUGUCAGAGCCUUTT against LMNB1 | 0.0619 (inactive) |
| GAAUAAGAGCACAAGUAAATT against SERPINB13 | 0.0593 (inactive) |
| CCCAGGAAGUUCUACUACATT against HS6ST1 | -0.436 (inactive) |
| GGCUUUAAGAUCACGCAGATT against SNRPA | -2.09 (active) |
| CCCUCUUUGGUCUAACUCATT against HOXA3 | 0.315 (inactive) |
| CUCUUCACGUCUGACCUGATT against HTR6 | -0.463 (inactive) |
| GACUGUUCGUUUCCCAGAUTT against CHRNA7 | -0.485 (inactive) |
| GGAUCGUAGUGAAACCGAUTT against DDX17 | 0.231 (inactive) |
| GCUGCUGAAAGAUAUGAAATT against SPCS3 | 0.417 (inactive) |
| CGACAAUUCUUCUAGACAATT against TTC3 | -1.17 (active) |
| UGAGCGAGUUGAUUUCACATT against ATF5 | 0.233 (inactive) |
| GCAAACCGGUUAAUCAAGATT against GGA2 | -0.142 (inactive) |
